# Compound activity (PubChem)
# BoNT-F LC inh: BoNT/F light chain protease inhibitors, primary screen, biochemical, flow cytometry, MLPCN library; Botulinum neurotoxin type F light chain protease (Clostridium botulinum); Multiplex microsphere protease cleavage assay; inhibition, % at 10 µM; actives 0.22% (n = 360,000); in the data active = inhibition above about 35%, passing the limit was not always enough; inconclusive = no clear call, values can overlap the other calls; note: plate controls were buffer without enzyme for full effect and enzyme alone for no effect
# BoNT A protease: BoNT/A light chain protease inhibitors, primary screen, biochemical, flow cytometry, MLPCN library; inhibition, % at 10 µM; multiplex microsphere protease substrate cleavage; AID 588499, 2011; actives 0.17% (n = 360,000); Botulinum neurotoxin type A light chain protease (Clostridium botulinum A str. ATCC 3502); note: plate controls were buffer without enzyme for full effect and enzyme alone for no effect
# Anthrax LF prot: Bacillus anthracis LF protease inhibitors, primary screen, biochemical, multiplex microsphere, MLPCN library; AID 588501, 2011; actives 0.12% (n = 360,000); Lethal factor (Bacillus anthracis), P15917; multiplex microsphere protease cleavage assay; inhibition, % at 10 µM; note: plate controls were buffer without enzyme for full effect and enzyme alone for no effect
# Autofluor counter: counter-screen for toxin protease inhibitors: compound fluorescence. compound autofluorescence counterscreen, microsphere flow cytometry; hits give high values. actives 3.1% (n = 360,000). fluorescence intensity (test concentration not listed); in the data active = fluorescence intensity above about 16000; inconclusive = no clear call, values can overlap the other calls
# * = called active by the depositor; ? = inconclusive. Hits are enriched below; roughly 3.5% of the tested compounds scored in any of these assays. Cut-off read from the data, not from the text of the source, unless noted: active = inhibition above about 30%; inconclusive = no clear call, values can overlap the other calls; inactive = below that.
SMILES,BoNT-F LC inh,BoNT A protease,Anthrax LF prot,Autofluor counter
CCCNC(=O)c1cc(S(=O)(=O)N2CCC3(CC2)OCCO3)ccc1F,-2,0,1,3674
O=c1[nH]c(Nc2ccc(F)cc2)cc2ccccc12,-2,?,-2,23479*
O=S(=O)(NCCSc1ccc(Cl)cc1)c1ccc(F)cc1,-4,0,-2,16419*
CCC(C)c1ccc2oc(-c3ccc(NC(=O)c4ncn[nH]4)cc3)nc2c1 (centres undefined),-2,-1,2,20099*
COC(=O)c1ccc(CNc2ccc(C(C)=O)cc2)cc1,-2,0,-3,5226
O=C(CSc1nnc(SCC(=O)NCc2ccc3c(c2)OCO3)s1)NCc1ccc2c(c1)OCO2,7,0,4,9095
CCN(CC)C(=O)C1=C(C)N(Cc2ccccc2)C(=O)C(CC(=O)NC2CCCC2)C1 (centres undefined),-4,0,5,3813
Cc1cccc(C)c1-n1nnnc1-c1nc2cc3ccccc3cc2[nH]c1=O,12,14,18,5125
COc1cc(-c2nnc(SCc3cc(=O)oc4cc(O)c(O)cc34)o2)cc(OC)c1OC,6,8,-6,21137*
O=S(=O)(c1ccc(Br)s1)N1CCC(Cc2ccccc2)CC1,0,1,-2,23471*
CCN(CC)S(=O)(=O)c1cccc(C(=O)Nc2ccc(C#N)cc2)c1,-4,-1,0,16843*
CC1(C)CC(N2CCCCC2)=CC(=[N+]2CCCCC2)C1,0,-2,6,27656*
COc1ccccc1OCC(=O)NCC1CCCN(C(=O)c2cccc(C)c2)C1 (centres undefined),-5,0,-3,3597
COc1ccc(/C=N/N2CCN(c3ccccc3OC)CC2)cc1OC,-1,?,-5,16494*
CC1CCCC(C)N1C(=O)C1CC(c2ccc(F)cc2)=NO1 (centres undefined),-4,-3,0,17330*
CCN1CCN(C(=O)Nc2cc(Cl)ccc2OC)CC1,-1,0,-2,2656
COC(=O)c1c(-c2ccc(N(C)C)cc2)oc2c1C(OC)CCC2 (centres undefined),2,0,-7,5778
CCc1cc(C(=O)OC)c(NC(=O)CC2SC(N)=NC2=O)s1 (centres undefined),4,0,0,1932
O=C1NC[C@@H](CCCCN2C[C@H](Cc3ccccc3)N(CC3CCCCC3)C(=O)C2=O)N(CC2CCCCC2)C1=O,-3,-1,-2,5794
COC(=O)Cc1c(C)c2ccc(OCc3nn[nH]n3)c(C)c2oc1=O,3,4,-6,21317*
COc1ccc(-c2[nH]nc3c2C(c2ccsc2)C(C#N)=C(N)O3)cc1 (centres undefined),-4,-1,-4,16667*
COc1ccccc1N1CCN(C(c2cccs2)C(C)NS(=O)(=O)c2ccccc2)CC1 (centres undefined),-10,-1,-2,4879
CC(=NNC(=S)N1CCCCC1)c1cccc(C)n1,30,11,13,3760
CCC(=O)N1CCCC(C)(C(=O)Nc2nccc3ccccc23)C1 (centres undefined),-2,0,0,3588
NC(CSC(c1ccccc1)(c1ccccc1)c1ccc2c(c1)OCO2)C(=O)O (centres undefined),-3,0,-2,3709
SMILES,BoNT-F LC inh,BoNT A protease,Anthrax LF prot,Autofluor counter
O=C(c1ccccc1)c1c[nH]c(C(=O)NCCCN2CCOCC2)c1,0,?,-1,22011*
COc1ccc(N2CCN(C(=O)c3ccc(NS(=O)(=O)c4ccc(F)c(F)c4)cc3)CC2)cc1,-6,-4,-1,17709*
Cn1ncc2cc(NC(=S)NC(=O)c3ccccc3)ccc21,-7,-2,-2,17054*
CN1CCN(NC(=O)c2cc([N+](=O)[O-])cc([N+](=O)[O-])c2)CC1,-2,2,1,18837*
Cc1cccc(Cn2c(Cc3ccccc3)nc3ccccc32)c1,4,0,-1,2047
Cc1ccc(CNC(=O)c2ccc(Br)o2)cc1,3,0,-6,5929
Clc1ccc(Nc2cc(-c3ccccc3)nc3ncnn23)cc1,-23,-6,?,3874
CCCOc1ccc(N2C(=O)CC(N3CCN(c4nc5ccccc5s4)CC3)C2=O)cc1 (centres undefined),-11,0,1,4860
CCCOc1ccc(C(=O)N/N=C/c2ccc(-c3ccc(S(=O)(=O)Nc4ncccn4)cc3)o2)cc1,-9,?,-1,22659*
O=C(OCCCN=C1NS(=O)(=O)c2ccccc21)c1ccccc1F,4,3,-11,20170*
CC12C=CC3(CN(Cc4ccccc4)C(=O)C3C1C(=O)NC1CC1)O2 (centres undefined),1,0,1,22134*
COCCOC1CCN(C(=O)c2cc(COc3ccc(-n4cncn4)cc3)on2)CC1,-2,0,3,5450
O=C(CSCc1cnn(-c2ccccc2)c1-n1cccc1)N1CCN(Cc2ccccc2)CC1,8,?,-3,18611*
CCOc1cccc(N2C(=O)CC(N3CCN(c4ccc(S(=O)(=O)CC)cc4)CC3)C2=O)c1 (centres undefined),3,2,-6,22715*
O=C(C(Cl)Cl)N1c2ccccc2OCC1c1ccccc1 (centres undefined),-3,?,-1,22852*
CCCNC(=O)N[C@@H](CCSC)C(=O)OC,10,0,-1,7884
C=CCN(CC(=O)NCc1ccccc1)C(=O)c1csnn1,-1,-2,0,24034*
CC(C)C[C@@H]1COc2cc(N3CCSCC3)ccc2S(=O)(=O)N1,2,0,12,4517
Cc1ccc(NC(=S)NC(=O)c2c(-c3ccccc3Cl)noc2C)cc1,-1,?,0,22637*
C[C@H](O)C#Cc1ccc2c(c1)O[C@@H](CN(C)Cc1ccc(-c3ccccc3)cc1)[C@H](C)CN([C@@H](C)CO)S2(=O)=O,2,0,-3,3453
COC(=O)CCCCC1SCC(NC(=O)c2ccccc2)C1Cl (centres undefined),8,0,7,2278
CCc1ccc(C(O)c2ncc(-c3ccc(Cl)cc3)[nH]2)cc1 (centres undefined),-6,0,0,3982
Cc1cccc2cc(-c3ccccc3)c(-c3ccccc3)c[n+]12,-46,38*,8,5605
COc1ccc(-c2noc(C3CCCN(S(=O)(=O)c4cccc(Cl)c4)C3)n2)cc1OC (centres undefined),-2,0,-4,23625*
COc1ccccc1CCn1cnc(Cc2ccccc2)c1C(C)C,-7,0,0,7629
